Results: PubChem BioAssay AID2314 (National Center for Advancing Translational Sciences (NCATS), 2010)
Among all 300,000 compounds or so, about 37,000 (12%) were called active. The sample as a whole holds a higher share of actives than the screen did. Values without a mark were called inactive. Rule as the data show it: active = max response mostly above about 13% (no sharp cut-off); inactive = mostly below about 14%.

assay: Cycloheximide Counterscreen for Small Molecule Inhibitors of Shiga Toxin; settings: cell reporter, cycloheximide protein synthesis inhibition counterscreen; active compounds read high; also: read at 38.3 µM for the half of the compounds with a filed dose; 0% is about no effect

Row | Structure (SMILES) | max response
1 | COc1ccc(NC(=O)c2cccc(NC(=O)c3ccco3)c2)c(OC)c1 | -3.4%
2 | N#C/C(=C/c1cccc([N+](=O)[O-])c1)c1nnc2n1CCCCC2 | -4.02%
3 | O=c1c2ccccc2nc(/C=C/c2ccc(F)cc2)n1-c1ccccc1O | 6.44%
4 | Cc1[nH]c2ccccc2c1C(=O)COC(=O)c1c(-c2ccccc2)noc1C | -1.13%
5 | NC(=O)c1ccccc1N=Cc1ccc2ccccc2c1 | 38.3% (active)
6 | COC(=O)c1cc2c(ccn2C)n1C | -8.1%
7 | Cc1ccc(C(=O)NC23CC4CC(CC(C4)C2)C3)c(Cl)c1 | 11.3%
8 | Cc1cc(C)n(C(=O)c2ccc(S(=O)(=O)N3CCCC3)cc2)n1 | -2.32%
9 | Cc1cccc(NC(=O)c2sc3nc(N4CCOCC4)c4c(c3c2N)CCCC4)c1 | 14.3% (active)
10 | O=C(O)c1ccccc1-c1ccccc1C(=O)Nc1nccs1 | -6.56%
11 | CCc1ccc(NC(=O)CCNS(=O)(=O)c2cccs2)cc1 | 21.6% (active)
12 | O=C(C1CCCO1)N1CCN(C(=S)NC2CC2)CC1 (configuration not stated) | -1.72%
13 | COc1ccc(F)c(-c2nc(CN3CCC(c4ccccc4)CC3)c(C)o2)c1 | -1.94%
14 | Cc1cnc(C(=O)Oc2cccc(Cl)c2Cl)cn1 | -2.93%
15 | Cc1cccc(N2CCN(C(=O)/C=C/c3ccco3)CC2)c1C | 15.1% (active)
16 | CCN(CC)c1ccc(NC(=O)CN2CCN(c3ccccn3)CC2)cc1 | -3.57%
17 | COCCOC(=O)C1=C(C)NC(=O)NC1c1cc2c(cc1Br)OCO2 (configuration not stated) | -5.73%
18 | Brc1ccc(-c2csc(N/N=C/c3cccnc3)n2)cc1 | 19.4% (active)
19 | O=C(c1ccco1)N1CCN(C(=O)C2c3ccccc3Oc3ccccc32)CC1 | 12.3% (active)
20 | COc1ccc(CCNC(=O)NS(=O)(=O)c2ccc(C)cc2)cc1OC | -2.33%
21 | S=C1NC(c2ccccc2)=NCN1c1ccc(Br)cc1 | 11.3%

Row | Structure (SMILES) | max response
22 | Cc1nc2nc(C)c(NS(=O)(=O)c3ccc(C(C)(C)C)cc3)c(=O)n2[nH]1 | 1.21%
23 | COc1ccc(NC(=O)c2cc3nc(-c4ccccc4)cc(C)n3n2)cc1OC | -3.85%
24 | O=S(=O)(Nc1ccc2cn[nH]c2c1)c1ccccc1 | 5.04%
25 | C=CCN(C(=O)Nc1ccc2c(c1)nc(C)n2C)c1ccccc1 | 32.3% (active)
26 | COc1cccc(N(CC(=O)NCc2ccccc2)C(=O)CCC(=O)Nc2nccs2)c1 | -5.29%
27 | Cc1nonc1C(=O)N/N=C/c1ccc(O)cc1 | 37.3% (active)
28 | Cc1ccc(CSc2nc3[nH]ncc3c(=O)[nH]2)cc1 | 44.4% (active)
29 | COc1ccc(N2CCC(CNC(=S)Nc3c(C)cccc3C)C2)cc1 (configuration not stated) | -1.13%
30 | Cc1cccc(-c2c(NC(=O)c3ccco3)oc3ccc(Cl)cc3c2=O)c1 | -1.7%
31 | COc1ccc2cc(S(=O)(=O)Nc3ccccn3)ccc2c1 | -3.68%
32 | O=C(C1CCN(S(=O)(=O)c2cccs2)CC1)N1CCCCCC1 | 10%
33 | COc1ccccc1NC(=O)C1CCCN(c2cc(C)nc3ncnn23)C1 (configuration not stated) | -3.74%
34 | C=C(C)C(=O)Nc1cccc(C2=NOC3(C2)C[C@H](C(N)=O)N(C(=O)C(c2ccccc2)c2ccccc2)C3)c1 (some centres not stated) | -6.93%
35 | O=C(/C=C/c1cccc(C(F)(F)F)c1)N1CCN(c2ccccn2)CC1 | 2.61%
36 | CC(C)(COC(=O)Nc1ccccc1)COC(=O)Nc1ccccc1 | 19% (active)
37 | O=[N+]([O-])c1ccc2[nH]c3c(c2c1)CCCC3O (configuration not stated) | -4.82%
38 | CCCCN(CCCC)CCCNC(=O)CN1C(=O)COc2ccc(S(=O)(=O)N3CCC(C)CC3)cc21 | -3.42%
39 | COc1ccc(S(=O)(=O)NC(C)c2ccccc2)cc1C(=O)N1CCCCC1 (configuration not stated) | 8.07%
40 | COc1ccccc1CNC(=O)C1CCN(S(=O)(=O)c2ccc3c(c2)OCCO3)CC1 | -5.22%
41 | CC(C)CC(O)C1CCN(C(=O)CCc2nnc(-c3ccc4c(c3)OCO4)o2)CC1 (configuration not stated) | 13.8%
42 | O=C(CNCc1ccc(F)cc1)Nc1ccccc1-c1ccccc1 | -4.19%

Row | Structure (SMILES) | max response
43 | N#Cc1nc(Cc2ccccc2)oc1NCCc1ccccc1 | 39.2% (active)
44 | COc1ccc(N2CCC(N3CCN(C)C(CCO)C3)CC2)cc1 (configuration not stated) | -1.24%
45 | CC(=O)Nc1ccc(NC(=O)CSc2ncnc3c2cnn3Cc2ccccc2)cc1 | 6%
46 | CCN(CC)C(=O)c1ccc(NC(=O)c2sccc2-c2ccccc2)cc1 | 0.344%
47 | CCOc1ccc(C)cc1S(=O)(=O)NC1CCCCCC1 | -2.48%
48 | CCCCN1Cc2c(nc3cc(-c4ccccc4)[nH]n3c2=O)C1=O | 7.79%
49 | CCC(=O)Nc1ccc2c(c1)nc(CCN1CCN(c3ccccn3)CC1)n2C | -2.39%
50 | COc1ccc(-c2cc(C(F)(F)F)nc(SCC(=O)Nc3ccc4c(c3)OCO4)n2)cc1OC | 0.778%
51 | COCCNc1nc(N)c([N+](=O)[O-])c(N2CCCCCC2)n1 | 3.03%
52 | O=S(=O)(NCCCCCCNS(=O)(=O)c1c(F)cccc1F)c1ccc2c(c1)OCCO2 | -6.04%
53 | S=c1[nH]ccn1-c1ccc(Cl)cc1 | -4.55%
54 | CCOc1ccc(CN2CCN(Cc3ccc4cc(F)ccc4n3)CC2CCO)cc1 (configuration not stated) | -3.76%
55 | CC(=O)c1ccc(N2Cc3ccccc3C2)cc1 | 29.2% (active)
56 | C=CCCN(C(Cc1ccccc1)C(=O)OC)S(=O)(=O)c1cc(Br)ccc1Br (configuration not stated) | -0.573%
57 | CSc1nc2ccc(NC(=O)c3c(F)cccc3F)cc2s1 | 48.4% (active)
58 | COc1cccc(CNC(=O)CCC2CCCN(C(=O)c3ccoc3C)C2)c1 (configuration not stated) | 5.76%
59 | COc1ccc(OC)c(NC(=O)c2ccc3c(c2)CCN3S(C)(=O)=O)c1 | -0.802%
60 | CN(C)S(=O)(=O)c1cccc(NC(=S)NCc2ccc3c(c2)OCO3)c1 | 0.966%
61 | COc1ccc(C(=O)NCCNc2ccc([N+](=O)[O-])cn2)cc1 | 4.73%
62 | O=S(=O)(NC1CCCCC1N1CCN(c2ccccc2F)CC1)c1ccccc1 (configuration not stated) | 7.38%
